High-throughput results deposited in PubChem BioAssay by National Center for Advancing Translational Sciences (NCATS).
Compounds with a hit are over-represented: about 19% of the library has one in this group of screens.
SW480 rerep – inducers of DNA re-replication in SW480 colon cancer cells; SW480 DNA re-replication, Hoechst DNA content imaging, 48 h; Potency, µM (titrated, usually from 46.1 µM), without a hit: at the top dose re-replication activation, usual class: activators; 1.8% of 340,000 active; AID 624297; also: potency is read from the fitted curve at half-maximal effect; % of control where 0% means no effect; nearly all actives have a fitted effect of over 55% in size
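Treated cells incubate 48 hr (37 C, 5% CO2), are stained 40 min with Hoechst, and nuclear fluorescence is enumerated; a rise in nuclei with high DNA signal marks re-replication.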
TDP1 cell CPT – growth inhibition of DT40 Tdp1-/-;hTDP1 cells with camptothecin (screen for TDP1 inhibitors) | chicken DT40 Tdp1-/-;hTDP1 cells + 20 nM CPT, ATP luminescence, 48 h | Potency, µM (top dose mostly 46.2 µM), for inactives: at the top dose activity change, negative = growth inhibition, hits mostly inhibitors | 12% of 420,000 active | AID 686979; also: potency is read from the fitted curve at half-maximal effect; % is scaled to controls: 0 for no effect and ±100 for the full control effect; nearly all actives have a fitted effect of over 55% in size
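Chicken DT40 Tdp1-/- cells stably complemented with human TDP1 were seeded at 400 cells/well in medium containing 20 nM camptothecin, exposed to pin-transferred compounds, and grown at 37 °C for at least 48 hr. Viability was read as ATP luminescence.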
MCF10A rerep – DNA re-replication induction in MCF 10a cells. MCF 10A DNA re-replication, Hoechst nuclear intensity, 48 h. Potency, µM (doses to about 46.1 µM), inactives show top-dose activity, positive = re-replication, usual class: activators. 2.9% of 350,000 active; also: potency is read from the fitted curve at half-maximal effect; % of control where 0% means no effect; nearly all actives have a fitted effect of over 50% in size
DT40 TDP1 no CPT – qHTS for Inhibitors of human tyrosyl-DNA phosphodiesterase 1 (TDP1): qHTS in cells in absence of CPT. Potency, µM (highest dose often 46.2 µM), inactives show at the highest dose activity change, negative = growth inhibition, most hits filed as inhibitors. 15% of 420,000 active. DT40 Tdp1-/- hTDP1 cells, no CPT, ATP luminescence, 48 h. AID 686978, 2013; also: potency is read from the fitted curve at half-maximal effect; % is scaled to controls: 0 for no effect and ±100 for the full control effect; nearly all actives have a fitted effect of over 55% in size
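Seeded 400 DT40-hTDP1 cells/well (vehicle DMSO, no 20 nM CPT); pinned compounds; ≥48 hr at 37 °C; CellTiter-Glo luminescence as viability measure.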
Chronic BCR inh – inhibitors of chronic active B-cell receptor signaling; ABC-DLBCL IkBa-CBG/CBR reporter, luminescence ratio, 4 h; Potency, µM (highest dose often 46.1 µM), without a hit: at the top dose activity change, negative = inhibition, actives largely listed as inhibitors; 0.05% of 340,000 active; active = well fitted inhibition curve with a large enough effect in the signal ratio, with a control signal flat, not every such curve was filed as active; inconclusive = small, poorly fitted or top-dose-only effect, or effect the other way, or a change in a side signal; the % refers to the signal ratio;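 also: potency is read from the fitted curve at half-maximal effect; plate controls were basal doxycycline-induced cells for no effect and cells given 10 µM MG132 for full effect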
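TMD8 ABC-DLBCL cells carrying doxycycline-inducible green luciferase fused to IkappaBalpha plus unfused red luciferase were exposed to compounds (up to 46 uM) for 4 hrs at 37C. Activity came from the overlap-corrected green/red luminescence ratio.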
IL1B secr inh – inflammasome signaling inhibition, IL-1 beta readout. THP-1 LPS/ATP IL-1B secretion, AlphaLISA, 16 h; active compounds read low. activity change, % at 57.5 µM. 4.7% of 360,000 active. AID 743279; in the data active = activity change below about -50%; inconclusive = mostly about -30% to -49%; also: % is scaled to controls: 0 for no effect and ±100 for the full control effect
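THP-1 cells pretreated 1 hr with compounds (up to 57.5 uM final), then stimulated with LPS (250 ng/mL final) plus ATP (1.25 mM final); secreted IL-1B measured by AlphaLISA after 16 hr, decreased signal indicating inhibition.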
An asterisk follows results filed as active; ? = inconclusive; nt = no result given; ! = not confirmed by another sample; [ ] = dose if it differs, or a comment. Unless noted, calls follow the shape of the dose curve; as a rule, active = well fitted curve in the direction sought with a large enough effect; inconclusive = small, poorly fitted or top-dose-only effect, or another doubt; inactive = no such curve, though single readings can be large; an effect the other way counts as inactive or inconclusive.

SMILES | SW480 rerep | TDP1 cell CPT | MCF10A rerep | DT40 TDP1 no CPT | Chronic BCR inh | IL1B secr inh
CCc1nc2sc3c(c2c(=O)n1NC(=O)CCl)CCCC3 | 17% | 21µM* | ? | ? | ? | -77*
Cc1ccc(C(=O)Oc2cc(N)n(S(=O)(=O)c3ccc(C)cc3)n2)cc1 | -4% | -1% | 14% | 19% | -9% | 14
COc1ccc(OCc2cc(C(=O)NC3Cc4ccccc4C3)no2)c(Cl)c1 | ? | 3.3µM* | ? | 3.7µM* | 2% | 13
COc1ccc(NC(C)C(=O)Nc2cccc(S(=O)(=O)N3CCOCC3)c2)cc1OC (centres undefined) | 78% | 9.2µM* | 14% | 8.2µM* | -5% | ?
COc1ccc(C(=O)CN2Cc3ccccc3C2=N)cc1 | -5% | 16µM* | 2% | 18µM* | 1% | -18
CCN(C[C@H]1N[C@@](C)(C(=O)OC)[C@H]2C(=O)N(C)C(=O)[C@@H]12)C(=O)C1CCCCC1 | ? | -1% | -5% | -5% | -1% | 19
C[C@@H]1CN([C@@H](C)CO)C(=O)CCCn2nncc2CO[C@H]1CN(C)C(=O)Nc1ccccc1F | nt | -8% | nt | -18% | nt | 14
O=C1c2c(Br)c(Br)c(Br)c(Br)c2C(=O)N1c1ccccn1 | -22% | ? | 0.65µM* | ? | 0% | ?
CC(C(=O)Nc1cccnc1)N1C(=O)c2ccccc2C1=O (centres undefined) | 1% | -1% | -2% | -8% | 2% | 30
CC(=O)c1sc(C(=O)O)c(-c2ccco2)c1-c1ccco1 | -1% | 11% | 0% | -19% | 1% | 12
O=C(COc1ccc(Cl)cc1)NCC(c1ccco1)S(=O)(=O)c1ccccc1 (centres undefined) | nt | ? | nt | 21µM* | 5% | nt
CN(C)CCN(Cc1cccs1)c1ccccn1 | -87% | ? | -2% | 24µM*! | -12% | -9
CCOc1ccc(C(=O)C2CCN(C(=O)c3ccccc3C(=O)O)CC2)cc1 | -1% | -7% | -18% | -6% | 19% | 24
CCOC(=O)c1ccc(N=c2sc(C(=O)OC)cc(=O)n2CCCN2CCOCC2)cc1 | 20% | 15µM* | 29% | 15µM* | ? | -57*!
CCCCn1c(SCC(=O)Nc2cc(NC(=O)c3ccco3)ccc2C)nc2ccccc2c1=O | 1% | ? | ? | 23µM* | 0% | 18
Cc1cccc(-c2nnc(-c3cccc(NC(=O)Cc4cccs4)c3)o2)c1 | ? | 18µM* | ? | 15µM* | ? | ?
Cc1cccc(C)c1NC(=O)CSc1nnc(CCCCCNC(=O)OC(C)(C)C)o1 | ? | 15µM* | -188%[0.0737 µM] | 13µM* | -2% | 4
O=C(NC1CCN(Cc2cccc([N+](=O)[O-])c2)CC1)c1ccccc1 | -13% | -18% | 30% | -7% | 1% | 15
CCOC(=O)/C=c1\s/c(=C\c2ccc(C)cc2)c(=O)n1CC(=O)NCc1ccco1 | ? | 16µM* | ? | ? | 3% | 17
Cc1nn(-c2ccccc2)c2c1c(C)c(CCC(=O)N1CCOCC1)c(=O)n2C | -7% | 23µM* | ? | ? | 9% | -15
C=C1CCN(c2ccc(C(=O)NCc3ccc(OC)cc3)cc2[N+](=O)[O-])CC1 | 25% | 21µM* | 3% | ? | nt | -75*
CC(C)c1nc(CNC(=O)C2CCC(=O)N(CCc3ccc(Cl)cc3)C2)no1 (centres undefined) | 0% | 1% | 5% | -2% | 1% | -12
COc1cccc(/C=C/C(=O)Nc2ccc(N3CCOCC3)cc2)c1OC | 1% | 8% | 1% | ? | 0% | -13
Cc1nc(N2CCN(S(=O)(=O)c3ccccc3C#N)CC2)c2c(-c3cccs3)csc2n1 | -21% | ? | ? | 21µM* | 0% | -3
CCc1ccccc1NC(=O)Nc1nnc(N2CCCC2)s1 | nt | -3% | nt | -2% | nt | nt
SMILES | SW480 rerep | TDP1 cell CPT | MCF10A rerep | DT40 TDP1 no CPT | Chronic BCR inh | IL1B secr inh
C/C(=N\NC(=O)c1csc(C)c1C)c1ccco1 | -10% | 10µM* | 1% | 21µM* | ? | -16
CS(=O)(=O)c1ccc(-c2cnc3c(NC=O)cc(-c4ccsc4)cn23)cc1 | nt | 23µM* | nt | 18µM* | nt | ?
C=CCn1c(SCc2ccc(F)cc2)nc2c1c(=O)[nH]c(=O)n2C | -21% | ? | -5% | ? | 8% | 17
Oc1ccc(C[C@H]2CN([C@@H](Cc3ccccc3)CN3CCCC3CN3C(=S)NC[C@@H]3Cc3ccccc3)C(=S)N2CCc2ccccc2)cc1 (some centres undefined) | nt | 21µM* | nt | 16µM* | nt | 9
CCOC(=O)/C(C#N)=C/c1cc(C)n(-c2ccc(C)cc2)c1C | 2%[9.22 µM] | 18µM* | ? | 18µM* | -2% | -4
Cn1nccc1C(=O)N1CCCC(N2CCN(Cc3ccc4c(c3)OCO4)CC2)C1 (centres undefined) | 3% | -25% | 16% | -13% | -1% | 18
N=c1c2c(n(Cc3ccc(Br)cc3)c3c1CCC3)CCCC2 | -2% | 0.92µM* | ? | 0.52µM* | ? | -81*
O=S(=O)(c1ccccc1Br)N1CCN(c2nc(-c3ccccc3)nc3ccccc23)CC1 | nt | ? | nt | 14µM* | nt | nt
CCOC(=O)C1(Cc2cccc(OC)c2)CCN(CC=C(C)C)CC1 | -8% | ? | 1% | 16µM* | -3% | -13
CNc1ccc(Cl)cc1S(=O)(=O)c1ccccc1[N+](=O)[O-] | nt | -58% | nt | 15µM* | nt | -11
COc1ccccc1NC(=O)Cc1noc(CSc2cc(C)c3ccccc3n2)n1 | -4% | -9% | 6% | -29% | ? | 6
CCCCc1ccc(NC(=O)CC(C)(C)C)cc1 | -696% | -2% | ? | ? | ? | -76*
COc1cccc(-c2nc(NCCNC(C)=O)c3ccccc3n2)c1 | nt | 0% | nt | -20% | nt | nt
COc1cccc(-c2nn(-c3ccccc3)cc2/C=C\C(=O)c2cccs2)c1 | ? | -27% | ? | -28% | ? | -18
COCCNC(=O)C1CCCN(S(=O)(=O)c2cccc3nsnc23)C1 (centres undefined) | 2% | -3% | -1% | -2% | 0% | 25
O=C(O)/C=C/C=C/c1ccccc1 | nt | 9% | nt | -23% | nt | nt
COc1ccccc1-c1cc(C(=O)NC2CCN(C)CC2)c2ccc(Cl)c(C)c2n1 | -14% | 12µM* | 1% | 21µM* | 1% | ?
O=C(NCc1ccc(Cl)cc1)c1cc2cccc3c2n1CCS3 | nt | ? | nt | 16µM* | nt | nt
